Screening results from PubChem.
An excerpt weighted towards active compounds, which were near 3.7% of everything screened.
HepG2 tox: kills HepG2 cells in TGF-b inhibitor counter-screen; HepG2 CAGA-GFP viability, ATP luminescence, 18 h; Potency, µM (top dose mostly 46.1 µM), for inactives: top-dose activity change, negative = cytotoxicity, usual class: cytotoxic; 410,000 compounds, 0.76% hits; AID 588856
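CellTiter-Glo luminescence gave cytotoxicity after 18 hours at 37 degrees C. The cells were HepG2 CAGA-GFP in 1% FBS DMEM, stimulated with 500 pg/mL TGF-beta after compound addition. %Activity was normalised to no-cell wells (complete cell-killing) and DMSO (no toxicity), and curves were fitted and classified.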
ATXN2 expr inh: inhibitors of ATXN2 expression; HEK-293 ATXN2-luciferase reporter, luminescence, 24 h; Potency, µM (titrated, usually from 57 µM), for inactives: top-dose activity change, negative = inhibition, most hits filed as inhibitors; 360,000 compounds, 0.72% hits; note: % is set by controls: 0 for no effect and ±100 for the full control effect; nearly all actives have a fitted effect of over 55% in size
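qHTS (up to 57 uM final) was run with 24 h compound exposure of reporter cells at 37 °C. Each well was multiplexed: SteadyGlo luminescence measured ATXN2-luciferase expression after a fluorogenic Gly-Phe-AFC viability readout (25 uM final).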
TGFb SMAD3 inh: blocks TGF-b signaling | AID 588855 | 410,000 compounds, 1.2% hits | HepG2 CAGA-GFP TGF-b/SMAD3 reporter, GFP fluorescence, 18 h; TGF-beta stimulated, 500 pg/mL final | Potency, µM (highest dose often 46.1 µM), without a hit: at the top dose activity, negative = inhibition, actives largely listed as inhibitors; note: % is set by controls: 0 for no effect and ±100 for the full control effect; nearly all actives have a fitted effect of over 65% in size
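Inhibition was scored as loss of TGF-beta-induced (500 pg/mL final, 18 hours, 37 degrees C) GFP in HEPG2 cells carrying a CAGA-GFP reporter, in DMEM with 1% FBS. Well GFP was summed per cell; Activity was normalised to unstimulated and stimulated DMSO wells, then concentration-response fitting.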
GLP-1R agonist: GLP-1 receptor (human) agonism. P43220. HEK293 GLP-1R CRE-luciferase, luminescence, 4-6 h; cells express a hypersensitive GLP-1R form. Potency, µM (series often up to 45.6 µM), inactives show top-dose activation, usual class: activators. 380,000 compounds, 0.007% hits. AID 624172; note: % of control where 0% means no effect
Target sequence (P43220 whole entry, looked up): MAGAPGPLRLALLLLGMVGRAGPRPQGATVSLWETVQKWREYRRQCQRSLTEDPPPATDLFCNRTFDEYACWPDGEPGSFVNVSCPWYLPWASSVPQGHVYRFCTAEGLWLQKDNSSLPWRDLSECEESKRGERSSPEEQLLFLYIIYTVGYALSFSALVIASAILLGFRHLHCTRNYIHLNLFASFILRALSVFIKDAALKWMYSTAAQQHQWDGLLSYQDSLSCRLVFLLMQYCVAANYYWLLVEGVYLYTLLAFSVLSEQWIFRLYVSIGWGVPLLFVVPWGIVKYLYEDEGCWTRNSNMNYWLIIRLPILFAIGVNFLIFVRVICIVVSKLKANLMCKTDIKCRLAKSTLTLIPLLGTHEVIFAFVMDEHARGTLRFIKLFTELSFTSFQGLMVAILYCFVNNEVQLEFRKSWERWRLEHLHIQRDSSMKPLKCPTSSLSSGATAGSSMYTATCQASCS
S2 tox: viability counter-screen for ATXN expression inhibitors. Potency, µM (series often up to 56.7 µM), most hits filed as cytotoxic. S2 cells (HEK-293 line with an ATXN2-luciferase reporter) viability, CellTiter-Fluor protease fluorescence, 24 h. 400,000 compounds, 0.49% hits. AID 651635; note: nearly all actives have a fitted effect of over 40% in size
GLP1R inv ag: acts as inverse agonist at human GLP-1 receptor. HEK293 GLP-1R CRE-luciferase, luminescence, 24 h; GLP-1R form is constitutively active. 410,000 compounds, 1.6% hits. AID 624417. Potency, µM (top dose mostly 38.3 µM), without a hit: top-dose activity change, negative = inhibition, hits mostly inhibitors; note: % is set by controls: 0 for no effect and ±100 for the full control effect; nearly all actives have a fitted effect of over 55% in size
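Inverse agonists were sought by their lowering of basal cAMP reporter luciferase output in HEK293 cells stably carrying constitutively active human GLP-1R, after 24 h compound treatment.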
The depositor's hits bear a star; i = inactive; ? = inconclusive; . = no result shown; [ ] = dose if it differs, or a comment. Calls come from the whole dose curve; as a rule, active = well fitted curve in the direction sought with a large enough effect; inconclusive = small, poorly fitted or top-dose-only effect, or another doubt; inactive = no such curve, though single readings can be large; an effect the other way counts as inactive or inconclusive. Potency is the fitted concentration of half-maximal effect.

SMILES | HepG2 tox | ATXN2 expr inh | TGFb SMAD3 inh | GLP-1R agonist | S2 tox | GLP1R inv ag
COc1cc(/C=C2\SC(=S)N(NC(=O)c3ccc(O)cc3)C2=O)ccc1O | -4% | 20% | 36% | 11% | . | -17%
Cc1ccc(NS(=O)(=O)c2cccc(C(=O)NCC(c3ccc(F)cc3)N3CCOCC3)c2)cc1 (stereo not drawn) | -23% | -22% | -12% | 5% | i | 10µM*
Cc1c(Cl)cccc1N1CC(c2nc3ccccc3n2Cc2ccccc2F)CC1=O (stereo not drawn) | -31% | 0% | ? | . | 32µM* | ?
COc1ccc(NC(=O)c2nn(C)c3c2CS(=O)(=O)c2ccccc2-3)cc1Cl | -13% | -6% | -5% | . | i | 11%
N#Cc1ccc(C(=O)Nc2ccc3c(c2)N(C2CCCC2)C(=O)c2ccccc2S3)cc1 | -8% | -1% | 5.6µM* | . | i | ?
Cc1ccc(O)c(-c2cc(-c3cccc(Br)c3)n[nH]2)c1 | -67% | 20% | ? | 19% | i | 10µM*
CC(C)(C)c1cc(Cl)ccc1OCCOCCN1CCCC1 | -76% | ? | ? | 4% | ? | ?
O=S(=O)(c1cccc(F)c1)N1CCc2sccc2C1c1ccc(OC(F)(F)F)cc1 (stereo not drawn) | -29% | -9% | ? | -1% | i | 7.9µM*
COc1ccc(-c2ccc(C3C4C=CCCC4(C)C(=O)N3Cc3ccccc3)c(F)c2)cc1 (stereo not drawn) | -4% | . | -11% | . | . | .
COc1ccccc1-c1ccnc(-n2ncc(C(=O)NC3CCCN(Cc4ccccc4)C3)c2C)n1 (stereo not drawn) | . | . | . | . | i | .
CC(=O)N1CCN(/[N+]([O-])=N/Oc2ccc([N+](=O)[O-])cc2[N+](=O)[O-])CC1 | -98% | . | ? | . | . | .
Cc1cc(C)cc(NC(=O)CN2C(=O)CSc3ccc(S(=O)(=O)N4CCCC4)cc32)c1 | -23% | . | -15% | . | . | ?
COc1cc(/C=C2\SC(=S)N(Nc3ncc(C(F)(F)F)cc3Cl)C2=O)ccc1O | -94% | 17% | 21% | 4% | ? | 10µM*
CCN(CC)S(=O)(=O)c1ccc2c(c1)N(CC(=O)N1CCN(c3cc(Cl)ccc3C)CC1)C(=O)CO2 | -32% | -1% | -12% | . | i | -1%
CCOc1ccc(CCN2C(=S)N([C@@H](Cc3ccc(O)cc3)CN3CCC[C@@H]3CN3C(=S)NC[C@@H]3Cc3ccc(O)cc3)C[C@@H]2Cc2ccc(O)cc2)cc1 | . | ? | . | -2% | ? | ?
CC(=O)Nc1ccc(-c2nnc(SCc3ccccc3)n2C)cc1 | 2% | . | 7% | . | . | .
O=C(N[C@H]1CCC(=O)N(CCSc2ccc(Br)cc2)CC1)OCc1ccccc1 | -37% | ? | 7.1µM* | 9% | 28µM* | ?
CCN(CC)Cc1ccc2cc(COC(=O)Nc3ccc(C(=O)NO)cc3)ccc2c1 | . | 36% | . | . | . | .
Cc1ccc(S(=O)(=O)N2CCN(C(=O)c3cc4c(s3)CCCC4)CC2)c(C)c1 | 1% | -24% | -1% | -2% | i | -14%
CCCCC(C)(C)[C@H](O)C=C[C@H]1[C@H](O)CC(=O)[C@H]1CC=CCCCC(=O)O | . | 7% | . | . | . | .
NC(N)=N/N=C/c1ccccc1 | 11% | -24% | 11% | 9% | ? | 0%
COc1ccc(C(=O)Nc2ccccc2-c2nc3ccccc3s2)c(OC)c1 | -9% | -6% | -14% | . | ? | -24%
COc1ccccc1-c1nnc(SCC(=O)c2ccc(F)cc2)n1-c1ccccc1 | -24% | -19% | -23% | 0% | i | ?
CC(C)Cc1cc(CN2CCC(CO)(Cc3cccc(C(F)(F)F)c3)CC2)[nH]n1 | 16µM* | -17%[11.3 µM] | ? | 6% | i | ?
CC(=O)c1ccc(-c2cc([C@H]3[C@H]4C=CC[C@@H](C)[C@@H]4C(=O)N3Cc3ccccc3)ccc2F)cc1 | 8% | ? | ? | 3% | i | 11µM*
SMILES | HepG2 tox | ATXN2 expr inh | TGFb SMAD3 inh | GLP-1R agonist | S2 tox | GLP1R inv ag
CC(=O)N1N=C(c2ccc(C)cc2)OC1c1ccc(Br)cc1 (stereo not drawn) | -11% | 48% | 2% | 16% | i | ?
O=C(CNC(=O)C1COc2ccccc2O1)N/N=C/c1ccc(O)cc1O (stereo not drawn) | -23% | 13µM* | ? | -6% | i | 17%
COc1ccc(/C=N/Nc2cc(C)nc3ccccc23)cc1 | -76% | ? | ? | -4% | ? | ?
COc1ccc(CCC(=O)Nc2ccc(Cl)c(S(=O)(=O)N3CCCC3)c2)cc1 | -21% | -5% | ? | -4% | i | 10µM*
NC(=O)c1cccc2cc3ccccc3cc12 | 7% | -15% | 0% | 7% | . | 51%
C#CCOCCOCCOCCNc1nc(N2CCN(C(=O)CCCCCCCCCCNC(=O)Cn3cc(CCCCCN)nn3)CC2)nc(N2CCN(C(=O)CCCCCCCCCCNC(=O)[C@H]([C@@H](C)CC)n3cc(CCCCN=C(N)N)nn3)CC2)n1 | -102% | 20µM* | ? | -3% | 16µM* | ?
CN(C)c1cc[n+](CC(=O)c2ccc(-c3ccccc3)cc2)cc1 | -28% | 2.8µM* | ? | -1% | i | ?
Oc1[nH]c2ccc(Br)cc2c1N=NC(=S)N1CCOCC1 | -30% | 0.71µM* | ? | -3% | ? | ?
CCCn1nnnc1NC(=O)c1ccc2ccccc2c1 | 13µM* | ? | -2% | -10% | ? | ?
COc1cccc(NC(=O)c2ccc3nc(Cc4ccccc4)oc3c2)c1 | -3% | ? | ? | . | ? | 10µM*
O=C(CCCN1C(=O)/C(=C/c2cccc(Br)c2)SC1=S)Nc1cccnc1 | -3% | ? | ? | 3% | ? | ?
CCN(CC)c1ccc(/C=N/NC(=O)c2ccc3nc[nH]c3c2)c(O)c1 | 3% | 2.8µM* | -2% | 22% | i | 15%
Cc1ccccc1Cn1c(CN2CCC(C(=O)NCc3cccnc3)CC2)cc2ccccc21 | -45% | ? | 16µM* | . | . | ?
COc1ccccc1CNS(=O)(=O)c1ccc(S(=O)(=O)NC2CC2)cc1 | 8% | 1% | ? | 5% | i | -25%
